Compound activity (PubChem)
Most compounds without a hit are left out; they make up all but 2.4% or so of the library.
D2 ag-1 = activates the human D2 dopamine receptor; HEK293 T-REx D2 cells, calcium flux agonist mode; activation, % at 2 µM; hit rate 0.53% among 340,000;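 active means activation over 3 SD above normal in the single-dose calcium agonist read, cut at about 30% in these data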; further: 0% is about no effect
Target sequence (P14416 whole entry, looked up): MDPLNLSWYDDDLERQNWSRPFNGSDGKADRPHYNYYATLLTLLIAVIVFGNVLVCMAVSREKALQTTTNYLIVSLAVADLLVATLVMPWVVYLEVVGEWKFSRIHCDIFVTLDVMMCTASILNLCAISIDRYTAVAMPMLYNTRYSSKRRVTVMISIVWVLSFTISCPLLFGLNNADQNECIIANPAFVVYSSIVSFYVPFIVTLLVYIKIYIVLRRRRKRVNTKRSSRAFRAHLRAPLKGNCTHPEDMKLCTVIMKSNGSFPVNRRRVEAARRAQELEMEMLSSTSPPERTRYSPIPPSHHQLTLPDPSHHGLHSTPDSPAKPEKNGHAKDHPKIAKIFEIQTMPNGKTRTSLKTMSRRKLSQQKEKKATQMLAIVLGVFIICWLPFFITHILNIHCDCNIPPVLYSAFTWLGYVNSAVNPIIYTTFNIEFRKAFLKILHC
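Agonism scored from kinetic calcium signal (1 read/sec, 180 s) following compound pin transfer, after a 10 s baseline. Cells: HEK293 Trex line expressing inducible D2 receptor coupled to calcium, dye-loaded after overnight culture at 30 C.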
D2 PAM-1 = positive allosteric modulators of human D2 dopamine receptor; P14416; potentiation, % (concentration not given with the values); hit rate 0.23% among 360,000; AID 624464; DiscoveRx D2 beta-arrestin cells, luminescence, 90 min; 100% = 57 uM dopamine signal; in the data active means potentiation above about 50%; inconclusive means mostly about 30% to 49%
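D2 cells co-treated with compound plus 50 nM dopamine (EC20) for 90 min at 37 deg C to detect potentiation. Beta-arrestin recruitment was read as enzyme-fragment luminescence after 1 h at ambient temperature. Full response was set by 57 uM dopamine.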
D2 ag-2 = activates the human D2 dopamine receptor; hit rate 0.084% among 360,000; activation, % (test concentration not listed); DiscoveRx PathHunter D2 beta-arrestin, luminescence, 90 min; 100% = 57 uM dopamine signal; AID 624465; P14416; in the data active means activation above about 40%; inconclusive means between about 15% and that limit
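DiscoveRx PathHunter D2 beta-arrestin cells (2,100/well) attached overnight, then compound-stimulated 90 min at 37 C in HBSS/10 mM HEPES/0.1% Tween-20 buffer; beta-galactosidase complementation read by luminescence after 1 h at ambient temperature. Dopamine 57 uM final (EC100) as control.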
D2 PAM-2 = positively modulates the human D2 dopamine receptor allosterically; P14416; HEK293 T-REx D2, calcium flux, EC20 dopamine potentiation; potentiation, % at 10 µM; hit rate 0.34% among 340,000;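 active means potentiation over 3 SD above the plate norm, cut at about 30% in these data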; further: 0% is about no effect
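Tetracycline-induced HEK293 T-REx cells force-coupled to calcium signalling expressed D2; compounds were pin-added after a 10 s baseline, read kinetically 180 s, then an EC20 dopamine challenge followed with a further 180 s calcium read.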
D2 antag = antagonists of human D2 dopamine receptor; HEK293 TREx D2 cells, calcium flux, dopamine EC80; hit rate 2% among 340,000; P14416; inhibition, % at 10 µM; AID 485344; in the data active means inhibition above about 30%; inactive means below that, where a call was filed; further: 0% is about no effect
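Compounds are added to dye-loaded, induced HEK293 T-REx cells coupled to calcium release via D2; after a 3 min kinetic read an EC80 dopamine stimulus is given and fluorescence is recorded for 3 more min.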
* hit, by the source's call; ? = inconclusive; . = no result shown.

SMILES	D2 ag-1	D2 PAM-1	D2 ag-2	D2 PAM-2	D2 antag
CCOC(=O)c1c(O)cc(C)cc1Nc1ccccc1	2	-4	-1	4	32*
O=C(O)c1cc2c(cc1NC(=O)C1CCCC1)OCCO2	1	-8	-6	-15	33*
O=C(NC1=C(Nc2ccc(Cl)cc2)C(=O)c2ccccc2C1=O)c1ccccc1	-1	51*	12	1	7
CCOC(=O)c1c(C)oc2c1c(C=NCCO)c(O)c1ccccc12	3	20	8	12	-25
Cn1c(=O)oc2cc(S(=O)(=O)CCC(=O)NCc3ccc(Cl)cc3)ccc21	1	.	.	-8	.
CCc1ccc(Oc2c(C(F)(F)F)oc3c(CN4CCC(C)CC4)c(O)ccc3c2=O)cc1	0	.	.	4	.
Cc1ccc(Cn2c(C(=O)O)c(CNCc3cccs3)c3ccc(C)cc32)cc1	-1	.	.	1	.
Cc1cc(NC(=O)c2cc(-c3ccccc3Cl)nc3ccccc23)no1	-1	-10	-3	32*	-11
CC(C)(C)OC(=O)N1CCC(c2c(C(=O)N3CCN(c4ccccc4)CC3)cnn2-c2ccccc2)CC1	1	.	.	4	.
CCCCOc1ccccc1C(=O)Nc1nonc1-c1ccccc1	1	.	.	-18	.
Cc1c(C(=O)NCCN2C(=O)S/C(=C\c3cccnc3)C2=O)cccc1[N+](=O)[O-]	0	-9	1	1	-2
O=C(CCN1CCOCC1)NNC(=O)c1ccc(Cl)c([N+](=O)[O-])c1	.	-2	-3	.	.
CCOC(=O)c1ccc(NC(=O)c2ccc3c(c2)CCN3S(=O)(=O)c2ccc(Cl)cc2)cc1	.	.	.	3	.
COC(=O)c1sccc1NC(=S)N1CCCCC1	0	10	-2	22	-2
CNC(=S)N(CCc1cccc(C)c1)Cc1cc2cc(OC)c(OC)cc2[nH]c1=O	0	-7	-2	1	30*
CCc1ccc2c(c1)-c1ccccc1S(=O)(=O)N2CC(=O)N1CCCCC1	-1	.	.	-7	.
O=C(NCCSc1c[nH]c2ccccc12)C1CC1	-1	1	-1	-19	36*
N/C(=N\OC(=O)c1cccc(Cl)c1)c1cccnc1	0	138*	?	2	19
O=C(NCc1ccccc1)c1nn(-c2ccccc2)nc1CO	.	.	.	-4	.
O=C(NC1CCN(Cc2ccc(F)cc2)CC1)c1ccccc1	-1	-15	-5	-20	115*
CC1CCN(CCCCOc2cccc(C(C)C)c2)CC1	0	-12	0	-29	58*
COc1cc2cnc(-c3ccccc3)c(-c3cccc(C(F)(F)F)c3)c2cc1OC	-1	162*	?	1	-2
CCc1cccc(NS(=O)(=O)c2ccc3c(c2)N(CC(=O)OC)C(=O)CS3)c1	.	.	.	5	.
CCc1cccc(NC(=O)Nc2cccs2)c1	1	-38	1	-11	32*
COc1ccc(CCNC(=O)COC(=O)C2CC2)cc1	1	1	-3	-1	31*
SMILES	D2 ag-1	D2 PAM-1	D2 ag-2	D2 PAM-2	D2 antag
COc1ccc(CN2C3CCCC2CC(NC(=O)Nc2ccccc2C)C3)cc1 (configuration not stated)	.	-20	-1	.	.
CCOc1ccccc1NC(=O)CCCc1nc(-c2ccccc2Cl)no1	0	.	.	-3	.
CC(=O)Nc1ccc(NS(=O)(=O)c2ccc3[nH]c4c(c3c2)CCCCC4)cc1	1	.	.	-4	.
Cc1ccccc1C(=O)Nc1cc2c(cc1N1CCCCC1)n(C)c(=O)n2C	-3	.	.	-11	.
CC(=O)/C(=N\Nc1ccccc1)Oc1ccc([N+](=O)[O-])cc1	0	1	0	34*	11
CN(C)CCCNc1oc(-c2ccc(Cl)cc2)nc1S(=O)(=O)c1ccccc1	.	-6	-6	.	.
S=C1Cc2ccccc2C(c2ccc(Cl)cc2)N1 (configuration not stated)	-1	-4	1	-4	33*
O=C(NNC(=O)c1ccc(F)cc1F)c1ccc2c(c1)OCO2	3	4	-2	-3	37*
Cc1cc(C(=O)N/N=C/c2cn[nH]c2-c2ccccc2)cs1	0	-19	-3	-21	30*
N/C(=N\OC(=O)c1ccc(Br)cc1)c1cccc([N+](=O)[O-])c1	0	?	6	-2	-12
CC(=O)Nc1ccc(NC(=O)C2CCCN(S(=O)(=O)c3ccc(-n4cnnn4)cc3)C2)cc1 (configuration not stated)	5	2	-6	.	12
O=c1c([N+](=O)[O-])c(NCCN2CCCCCC2)c2ccccc2n1-c1ccccc1	0	-4	2	-20	49*
Cc1ccccc1C(=O)c1cccn1CC(=O)NC1CCCC(C)C1C (configuration not stated)	0	-14	-6	-2	-2
CC(O)CNCCCOc1cccc(C(F)(F)F)c1 (configuration not stated)	-1	-17	-1	-26	34*
CCOc1ccc(NC(=O)CSc2nnc(C3CC3)n2C)cc1S(=O)(=O)N1CCCCC1	0	3	0	-6	44*
O=C(Cn1nc2n(c1=O)-c1ccccc1SC2)N/N=C/c1cccs1	0	-20	-3	-21	41*
Cc1ccc(S(=O)(=O)NC(C)C(=O)NC(C)c2cccs2)cc1 (configuration not stated)	0	-3	-3	32*	-1
CN(C)c1ccc(C(=O)N/N=C/c2cc(Br)cc(Br)c2O)cc1	1	-20	-5	-24	32*
Cc1ccc2nc(SCC(=O)NCC3CCCO3)c(C#N)cc2c1 (configuration not stated)	-1	4	0	-12	41*
CCCCCCCCCCCCCCCCn1cc[n+](CC(C)=O)c1	1	-7	2	-7	-6
O=C(COC(=O)/C=C/c1ccccc1)Nc1ccccc1Br	-1	-4	-3	-7	40*
Cc1cccc2c1-c1sc(C(=O)N(C)c3cccc(Cl)c3)cc1CO2	-1	.	.	24	.
Cc1cc(=O)n(CC(=O)N2CCN(c3ccc(F)cc3)CC2)c2c1c(C)nn2C	1	.	.	-7	.
COc1ccc(N(C(=O)CNC(=O)c2ccco2)C(C(=O)NC2CCCCC2)c2cccnc2)cc1 (configuration not stated)	1	0	2	20	38*
Cc1cc(C)n(-c2ccc([N+](=O)[O-])cc2)n1	-1	-1	2	-2	34*
COc1c(Br)cc(Br)cc1/C=N/NC(=O)c1cccnc1	-1	-1	-1	-17	90*
